Several values for one entry are separate records, joined by “and”; a condition that tells them apart may be missing. Identical values can stand only once. Inconclusive results are not listed. The source holds several records for some structures; these can differ, active in one and inactive in another. Activity calls are given as the source filed them. The calls were made as follows, unless noted: active = hit-call score of the fitted dose curve at least 0.9, where 1 is the maximum; inactive = score below 0.9.
Columns and labels:
[1] = target: Nuclear respiratory factor 1 (Homo sapiens) (UniProt Q16656); assay: ATG_NRF1_CIS: Attagene CIS-FACTORIAL HepG2 Assay for human Nuclear Respiratory Factor 1 (NRF1) Orphan Gene (AID 2282987); conditions: HepG2 NRF1 cis-element reporter, Attagene multiplex; actives raise or lower the signal
Procedure, shortened: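 Endogenous NRF1-driven reporter transcription measured in transiently transfected human HepG2 liver cells. Readout: reporter mRNA by RT-PCR and capillary electrophoresis with fluorescence detection, 24 h post-dosing. Gain or loss of signal fitted relative to DMSO baseline.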

[2] = ATG_NFI_CIS: Attagene CIS-FACTORIAL HepG2 Assay for human Nuclear Factor I (NFI) (AID 2282989); conditions: HepG2 cis-regulatory reporter, NFI response element transcription; actives raise or lower the signal
Procedure, shortened: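 Reporter transcripts were measured by RT-PCR with fluorescent primer extension and capillary electrophoresis 24 h post-treatment. HepG2 cells carried transiently transfected cis-regulated reporter constructs reporting endogenous factor activity; gain or loss fitted against DMSO baseline.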

[3] = target: Myc proto-oncogene protein (Homo sapiens) (UniProt P01106); assay: ATG_Myc_CIS: Attagene CIS-FACTORIAL HepG2 Assay for human Myelocytomatosis (Myc) Proto-Oncogene Transcription Factor (AID 2282990); conditions: HepG2, Attagene cis-reporter transcription factor activity; actives raise or lower the signal
Procedure, shortened: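 After 24 h chemical treatment of HepG2 cells carrying multiplexed cis-regulated reporter constructs, reporter transcripts quantified by RT-PCR and capillary electrophoresis of fluorescent fragments. Gain or loss fitted against DMSO baseline.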

[4] = ATG_NF_kB_CIS: Attagene CIS-FACTORIAL HepG2 Assay for human Nuclear Factor Kappa B (NF-kB) (AID 2282991); conditions: HepG2 Attagene cis-factorial NF-kB reporter mRNA; actives raise or lower the signal
Procedure, shortened: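 Read-out: reporter transcript levels quantified by RT-PCR plus capillary electrophoresis of 6-FAM-labelled, HpaI-cut fragments. Transfected HepG2 cells, 24 h compound exposure, endogenous NF-kB-driven cis element; gain or loss scored versus DMSO.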

[5] = ATG_NRF2_ARE_CIS: Attagene CIS-FACTORIAL HepG2 Assay for human Nuclear Factor Erythroid 2 Related Factor 2 (NFR2) response to Antioxidant Response Elements (ARE) (AID 2282992); conditions: HepG2 Attagene ARE/NRF2 reporter, transcription factor activity; actives raise or lower the signal
Procedure, shortened: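 Transient MRTU transfection of HepG2; 24 h compound exposure; TriZol RNA, RT with oligo(dT), PCR, 6-FAM primer extension, HpaI cut, CE. Bidirectional fit vs DMSO.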

[6] = ATG_Oct_MLP_CIS: Attagene CIS-FACTORIAL HepG2 Assay for human Octamer-Binding Transcription Factor (Oct) (AID 2282993); conditions: HepG2 Attagene cis-factorial Oct reporter, mRNA; actives raise or lower the signal
Procedure, shortened: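 Readout is reporter transcript level from RT-PCR with fluorescent primer extension and capillary electrophoresis, fitted in both directions against DMSO. Transfected HepG2 reporter units report endogenous factor activity after 24 h dosing.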

[7] = target: Cellular tumor antigen p53 (Homo sapiens) (UniProt P04637); assay: ATG_p53_CIS: Attagene CIS-FACTORIAL HepG2 Assay for human p53 Transcription Factor (AID 2282994); conditions: HepG2 p53 cis-element reporter, Attagene mRNA; actives raise or lower the signal
Procedure, shortened: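 HepG2, transient MRTU transfection (cis promoter elements, endogenous TFs); 24 h dosing; RNA isolation, RT-PCR, 6-FAM primer extension, HpaI digest, CE fluorescence; bidirectional fit vs DMSO.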

[8] = BSK_3C_TissueFactor: BioMAP Diversity Plus: 3C Assay for Tissue Factor Biomarker Activity (AID 2282997); conditions: BioMAP 3C HUVEC, tissue factor biomarker readout; actives raise or lower the signal
Procedure, shortened: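 Endothelial monolayers (human umbilical vein, primary) are dosed, incubated 24 h, and assayed for Tissue Factor by ELISA; DMSO serves as negative control for bidirectional fitting.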

[9] = BSK_3C_uPAR: BioMAP Diversity Plus: 3C Assay for Urokinase-type plasminogen activator receptor (uPAR) Biomarker Activity (AID 2282998); conditions: BioMAP 3C HUVEC, uPAR biomarker ELISA; actives raise or lower the signal
Procedure, shortened: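 Cell-surface uPAR on HUVEC (3C system) read by ELISA at 24 h post-treatment, with DMSO as baseline and fitting in both directions. Parallel cultures stained with SRB to flag overt cytotoxicity.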

[10] = BSK_3C_VCAM1: BioMAP Diversity Plus: 3C Assay for Vascular cell adhesion molecule 1 (VCAM1) Biomarker Activity (AID 2282999); conditions: BioMAP 3C HUVEC, VCAM1 ELISA, cytokine-stimulated; actives raise or lower the signal
Procedure, shortened: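 Endothelial cells from human umbilical vein are treated with test chemical. At 24 h, VCAM-1 is measured by ELISA, and responses in either direction are fitted relative to DMSO.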

[11] = BSK_4H_Eotaxin3: BioMAP Diversity Plus: 4H Assay for Eotaxin 3 Biomarker Activity (AID 2283000); conditions: primary human endothelial cells (HUVEC); actives raise or lower the signal
Procedure, shortened: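 ELISA quantitation of CCL26 (Eotaxin-3) protein from chemically dosed human vascular endothelial cells at 24 h; increases and decreases both scored relative to DMSO-treated baseline.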

[12] = read-out: Intercellular Adhesion Molecule 1 (ICAM1), ICAM1 (gene 3383); assay: BSK_3C_ICAM1: BioMAP Diversity Plus: 3C Assay for Intercellular Adhesion Molecule 1 (ICAM1) Biomarker Activity (AID 2283003); conditions: primary human endothelial cells (HUVEC); actives raise or lower the signal
Procedure, shortened: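 Primary human umbilical vein endothelial cells in the BioMAP 3C system were exposed to chemicals for 24 h, then ICAM-1 was quantified by ELISA. Activity was fitted bidirectionally against the DMSO negative control baseline.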

[13] = target: human Retinoic Acid Receptor beta (RARb), RARB (gene 5915) (UniProt P10826); assay: ATG_RARb_TRANS: Attagene TRANS-FACTORIAL HepG2 Assay for human Retinoic Acid Receptor beta (AID 2283004; active = hit-call score of the fitted dose curve at least 0.9, where 1 is the maximum)
Procedure, shortened: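 Fluorescent capillary-electrophoresis detection of GAL4-UAS reporter mRNA defines the endpoint, with induction over DMSO-treated wells scored as activity. Transiently transfected human hepatoma HepG2 cells expressing exogenous NR–Gal4 proteins are exposed to test chemicals for 24 h.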

[14] = BSK_3C_Proliferation: Cell Proliferation Assessment in the BioMAP Diversity Plus: 3C Assay (AID 2283006); conditions: primary human endothelial cells (HUVEC);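 as to AC50: potency may reflect either rise or fall in cell number versus DMSO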
Procedure, shortened: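 Human umbilical vein endothelial cells were grown sub-confluent and exposed to chemical for 48 h, then fixed with 10% TCA and stained with 0.1% sulforhodamine B; absorbance at 560 nm gave relative cell number, fitted bidirectionally against DMSO baseline.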

[15] = target: Nuclear receptor subfamily 1 group I member 2 (Homo sapiens) (UniProt O75469); assay: ATG_PXR_TRANS: Attagene TRANS-FACTORIAL HepG2 Assay for human Pregnane X Receptor (PXR) (AID 2283008; active = hit-call score of the fitted dose curve at least 0.9, where 1 is the maximum)
Procedure, shortened: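 Read-out is fluorescence of labelled reporter cDNA fragments separated by capillary electrophoresis after RT-PCR and HpaI digestion. Source: HepG2 cells carrying PXR-GAL4/UAS reporter constructs, treated 24 h; activity fitted upward relative to DMSO.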

[16] = target: human Peroxisome Proliferator-activated Receptor alpha (PPARa), PPARA (gene 5465) (UniProt Q07869); assay: ATG_PPARa_TRANS: Attagene TRANS-FACTORIAL HepG2 Assay for human Peroxisome Proliferator-activated Receptor alpha (PPARa) (AID 2283001; active = hit-call score of the fitted dose curve at least 0.9, where 1 is the maximum;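 as to AC50: potency for gain of reporter signal over DMSO so agonist or activator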)
Procedure, shortened: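 Reporter transcripts from GAL4-UAS units in transfected HepG2 were quantified 24 h after dosing. Detection used reverse transcription, PCR, fluorescent primer extension and capillary electrophoresis, with DMSO as baseline.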

[17] = target: human Peroxisome Proliferator-activated Receptor delta (PPARd), PPARD (gene 5467) (UniProt Q03181); assay: ATG_PPARd_TRANS: Attagene TRANS-FACTORIAL HepG2 Assay for human Peroxisome Proliferator-activated Receptor delta (PPARd) (AID 2283002; active = hit-call score of the fitted dose curve at least 0.9, where 1 is the maximum)
Procedure, shortened: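 Read-out is induced reporter mRNA, quantified by RT-PCR with fluorescent labelling and capillary electrophoresis after 24 h dosing. Cells are HepG2 transiently carrying multiple GAL4-UAS reporter units driven by exogenous NR-GAL4 chimeras; DMSO serves as baseline.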

[18] = target: human Retinoic Acid Receptor gamma (RARg), RARG (gene 5916) (UniProt P13631); assay: ATG_RARg_TRANS: Attagene TRANS-FACTORIAL HepG2 Assay for human Retinoic Acid Receptor gamma (RARg) (AID 2283009; active = hit-call score of the fitted dose curve at least 0.9, where 1 is the maximum)
Procedure, shortened: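 HepG2 cells transiently transfected with multiplexed reporter units expressing chimeric RARg-GAL4 and GAL4-UAS-driven reporters; 24 h compound exposure. Reporter mRNA quantified by RT-PCR with fluorescent labelling and capillary electrophoresis; gain-of-signal fitted relative to DMSO baseline.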

[19] = target: Peroxisome proliferator-activated receptor gamma (Homo sapiens) (UniProt P37231); assay: ATG_PPARg_TRANS: Attagene TRANS-FACTORIAL HepG2 Assay for human Peroxisome Proliferator-activated Receptor-gamma (PPARg) (AID 2283007; active = hit-call score of the fitted dose curve at least 0.9, where 1 is the maximum)
Procedure, shortened: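 Read-out: reporter mRNA induction, detected by fluorescence after RT-PCR and capillary electrophoresis. Transiently transfected human HepG2 liver cells carrying a chimeric NR-Gal4 construct were dosed for 24 h; activity was fitted upward relative to DMSO.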

[20] = target: Retinoic acid receptor alpha (Homo sapiens) (UniProt P10276); assay: ATG_RARa_TRANS: Attagene TRANS-FACTORIAL HepG2 Assay for human Retinoic Acid Receptor alpha (RARa) (AID 2283005; active = hit-call score of the fitted dose curve at least 0.9, where 1 is the maximum)
Procedure, shortened: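 Reporter transcripts, measured by RT-PCR with fluorescent labeling and capillary electrophoresis after 24 h dosing, reflect activity of an exogenous human RARa–GAL4 fusion in transiently transfected HepG2. Fitted for increase relative to DMSO.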

Measured: AC50

Nuclear respiratory factor 1 (Homo sapiens), sequence (Q16656 whole entry, looked up): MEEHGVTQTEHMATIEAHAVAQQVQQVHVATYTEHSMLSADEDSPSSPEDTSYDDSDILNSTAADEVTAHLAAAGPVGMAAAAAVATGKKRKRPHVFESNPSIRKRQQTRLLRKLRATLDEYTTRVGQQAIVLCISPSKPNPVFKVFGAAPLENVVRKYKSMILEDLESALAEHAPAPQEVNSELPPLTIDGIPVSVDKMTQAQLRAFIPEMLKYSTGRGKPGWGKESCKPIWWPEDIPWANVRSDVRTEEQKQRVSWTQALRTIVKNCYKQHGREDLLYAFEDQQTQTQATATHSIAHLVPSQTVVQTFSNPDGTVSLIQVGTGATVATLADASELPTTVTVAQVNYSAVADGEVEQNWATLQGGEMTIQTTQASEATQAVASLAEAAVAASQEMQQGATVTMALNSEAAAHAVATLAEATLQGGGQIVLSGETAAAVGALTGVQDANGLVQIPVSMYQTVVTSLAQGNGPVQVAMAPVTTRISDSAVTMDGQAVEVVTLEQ
Peroxisome proliferator-activated receptor gamma (Homo sapiens), sequence (P37231 whole entry, looked up, the tested form may be a part): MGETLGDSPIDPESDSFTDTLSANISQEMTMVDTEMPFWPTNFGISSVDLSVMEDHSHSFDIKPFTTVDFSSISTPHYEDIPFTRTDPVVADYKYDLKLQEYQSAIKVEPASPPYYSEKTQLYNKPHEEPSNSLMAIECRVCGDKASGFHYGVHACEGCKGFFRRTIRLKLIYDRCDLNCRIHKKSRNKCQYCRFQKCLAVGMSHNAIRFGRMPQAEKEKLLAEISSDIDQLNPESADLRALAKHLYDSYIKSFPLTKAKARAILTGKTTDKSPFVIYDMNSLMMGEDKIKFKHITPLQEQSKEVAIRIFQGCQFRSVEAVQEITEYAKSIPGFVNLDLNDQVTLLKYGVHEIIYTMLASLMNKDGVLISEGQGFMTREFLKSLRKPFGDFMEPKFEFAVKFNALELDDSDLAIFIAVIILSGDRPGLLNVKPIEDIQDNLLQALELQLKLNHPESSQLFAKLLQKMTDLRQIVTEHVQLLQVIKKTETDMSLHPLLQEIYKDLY
Myc proto-oncogene protein (Homo sapiens), sequence (P01106 whole entry, looked up, the tested form may be a part): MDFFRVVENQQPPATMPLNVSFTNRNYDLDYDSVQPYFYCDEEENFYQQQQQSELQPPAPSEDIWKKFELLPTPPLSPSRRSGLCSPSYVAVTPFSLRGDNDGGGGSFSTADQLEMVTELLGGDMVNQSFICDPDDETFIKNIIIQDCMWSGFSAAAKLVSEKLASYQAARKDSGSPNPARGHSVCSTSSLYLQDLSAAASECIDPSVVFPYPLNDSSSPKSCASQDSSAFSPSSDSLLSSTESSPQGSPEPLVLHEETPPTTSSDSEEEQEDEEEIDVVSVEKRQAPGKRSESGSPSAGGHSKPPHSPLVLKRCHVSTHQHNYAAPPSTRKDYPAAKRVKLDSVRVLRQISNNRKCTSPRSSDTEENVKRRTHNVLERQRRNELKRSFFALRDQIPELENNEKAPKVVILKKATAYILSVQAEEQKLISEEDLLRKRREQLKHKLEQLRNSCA
Nuclear receptor subfamily 1 group I member 2 (Homo sapiens), sequence (O75469 whole entry, looked up, the tested form may be a part): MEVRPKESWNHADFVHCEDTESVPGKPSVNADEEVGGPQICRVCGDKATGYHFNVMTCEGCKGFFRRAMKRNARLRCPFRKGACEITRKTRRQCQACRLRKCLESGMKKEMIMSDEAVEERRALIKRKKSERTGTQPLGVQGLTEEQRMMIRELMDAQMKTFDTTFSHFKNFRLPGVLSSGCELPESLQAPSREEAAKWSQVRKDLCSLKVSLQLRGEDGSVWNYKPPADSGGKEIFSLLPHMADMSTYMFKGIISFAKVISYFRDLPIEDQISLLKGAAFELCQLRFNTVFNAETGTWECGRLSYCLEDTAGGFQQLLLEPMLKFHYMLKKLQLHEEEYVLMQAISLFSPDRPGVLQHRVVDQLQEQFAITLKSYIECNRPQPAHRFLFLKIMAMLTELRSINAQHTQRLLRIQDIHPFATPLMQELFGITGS
human Retinoic Acid Receptor beta (RARb), RARB (gene 5915), sequence (P10826 whole entry, looked up, the tested form may be a part): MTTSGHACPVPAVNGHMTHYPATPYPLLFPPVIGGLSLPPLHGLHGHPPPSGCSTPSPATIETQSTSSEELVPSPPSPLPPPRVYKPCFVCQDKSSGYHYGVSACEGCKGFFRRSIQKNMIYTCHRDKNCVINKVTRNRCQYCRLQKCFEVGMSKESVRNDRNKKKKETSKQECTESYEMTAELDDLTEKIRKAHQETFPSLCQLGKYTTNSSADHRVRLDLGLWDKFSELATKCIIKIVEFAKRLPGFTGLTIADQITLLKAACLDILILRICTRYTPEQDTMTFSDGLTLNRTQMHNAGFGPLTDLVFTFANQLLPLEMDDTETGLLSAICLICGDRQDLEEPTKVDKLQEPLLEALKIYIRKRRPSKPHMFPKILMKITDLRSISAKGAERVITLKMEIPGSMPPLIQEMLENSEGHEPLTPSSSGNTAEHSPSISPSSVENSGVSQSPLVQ
human Retinoic Acid Receptor gamma (RARg), RARG (gene 5916), sequence (P13631 whole entry, looked up, the tested form may be a part): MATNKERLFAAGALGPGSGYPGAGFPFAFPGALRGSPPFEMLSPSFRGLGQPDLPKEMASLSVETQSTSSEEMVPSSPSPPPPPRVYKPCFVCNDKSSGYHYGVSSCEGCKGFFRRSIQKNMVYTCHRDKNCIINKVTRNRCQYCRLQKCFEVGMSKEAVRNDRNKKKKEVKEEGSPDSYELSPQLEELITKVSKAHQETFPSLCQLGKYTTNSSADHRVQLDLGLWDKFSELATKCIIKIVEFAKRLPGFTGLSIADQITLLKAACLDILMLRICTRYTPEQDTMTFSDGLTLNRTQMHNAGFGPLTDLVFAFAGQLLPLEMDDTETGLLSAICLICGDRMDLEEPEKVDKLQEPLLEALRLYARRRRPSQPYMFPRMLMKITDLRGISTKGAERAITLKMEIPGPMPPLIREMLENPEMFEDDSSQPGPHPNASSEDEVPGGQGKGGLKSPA
Cellular tumor antigen p53 (Homo sapiens), sequence (P04637 whole entry, looked up): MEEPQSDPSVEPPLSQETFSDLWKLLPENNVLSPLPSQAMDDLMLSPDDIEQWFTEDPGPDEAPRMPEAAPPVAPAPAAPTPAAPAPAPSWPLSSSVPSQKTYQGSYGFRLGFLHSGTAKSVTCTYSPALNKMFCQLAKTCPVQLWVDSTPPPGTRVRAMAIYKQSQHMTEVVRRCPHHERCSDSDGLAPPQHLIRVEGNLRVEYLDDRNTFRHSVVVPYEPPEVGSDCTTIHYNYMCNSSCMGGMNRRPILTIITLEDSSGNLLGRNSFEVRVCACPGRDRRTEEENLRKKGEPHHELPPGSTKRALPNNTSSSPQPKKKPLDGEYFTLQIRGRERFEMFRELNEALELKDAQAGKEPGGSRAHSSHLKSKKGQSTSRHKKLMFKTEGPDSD
human Peroxisome Proliferator-activated Receptor delta (PPARd), PPARD (gene 5467), sequence (Q03181 whole entry, looked up, the tested form may be a part): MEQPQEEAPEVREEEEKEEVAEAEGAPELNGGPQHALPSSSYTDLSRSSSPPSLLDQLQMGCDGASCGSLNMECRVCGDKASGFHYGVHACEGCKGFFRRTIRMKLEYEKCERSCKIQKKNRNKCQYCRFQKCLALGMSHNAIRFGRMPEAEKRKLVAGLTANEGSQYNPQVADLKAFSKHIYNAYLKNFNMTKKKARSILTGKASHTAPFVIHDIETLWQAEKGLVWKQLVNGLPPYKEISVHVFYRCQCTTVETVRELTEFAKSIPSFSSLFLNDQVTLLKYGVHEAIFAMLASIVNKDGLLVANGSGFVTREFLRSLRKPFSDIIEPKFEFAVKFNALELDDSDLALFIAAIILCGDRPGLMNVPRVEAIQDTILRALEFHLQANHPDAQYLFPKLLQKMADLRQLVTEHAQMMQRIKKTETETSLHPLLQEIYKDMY
human Peroxisome Proliferator-activated Receptor alpha (PPARa), PPARA (gene 5465), sequence (Q07869 whole entry, looked up, the tested form may be a part): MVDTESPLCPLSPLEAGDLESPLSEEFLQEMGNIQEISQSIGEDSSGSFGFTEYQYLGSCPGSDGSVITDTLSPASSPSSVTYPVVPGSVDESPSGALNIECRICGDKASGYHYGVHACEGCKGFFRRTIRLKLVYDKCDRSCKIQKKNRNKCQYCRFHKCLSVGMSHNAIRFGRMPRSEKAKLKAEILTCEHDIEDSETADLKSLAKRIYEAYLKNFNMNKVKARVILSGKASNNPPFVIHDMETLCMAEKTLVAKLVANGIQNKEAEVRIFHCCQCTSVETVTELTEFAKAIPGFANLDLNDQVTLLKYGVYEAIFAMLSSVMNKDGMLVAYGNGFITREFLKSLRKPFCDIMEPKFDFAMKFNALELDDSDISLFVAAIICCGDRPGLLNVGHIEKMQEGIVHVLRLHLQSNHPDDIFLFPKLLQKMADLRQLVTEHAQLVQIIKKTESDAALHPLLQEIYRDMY
Retinoic acid receptor alpha (Homo sapiens), sequence (P10276 whole entry, looked up, the tested form may be a part): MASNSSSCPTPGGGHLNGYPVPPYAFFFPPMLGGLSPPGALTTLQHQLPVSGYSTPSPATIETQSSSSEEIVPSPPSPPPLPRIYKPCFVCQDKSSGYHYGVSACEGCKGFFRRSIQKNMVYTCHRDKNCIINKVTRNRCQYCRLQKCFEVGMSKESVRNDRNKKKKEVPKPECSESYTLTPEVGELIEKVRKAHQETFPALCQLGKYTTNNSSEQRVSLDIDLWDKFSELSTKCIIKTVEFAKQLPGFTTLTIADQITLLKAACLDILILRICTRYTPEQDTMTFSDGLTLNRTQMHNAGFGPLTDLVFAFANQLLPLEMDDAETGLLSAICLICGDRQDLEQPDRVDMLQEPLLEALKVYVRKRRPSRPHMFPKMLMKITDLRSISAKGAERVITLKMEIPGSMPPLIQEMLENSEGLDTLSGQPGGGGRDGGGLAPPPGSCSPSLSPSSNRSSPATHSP

N#C[C@@H]1CC(F)(F)CN1C(=O)CNC1CC2CCC(C1)N2c1ncccn1 (some centres undefined)
not listed: [16] | [17] | [18] | [19] | [20]
inactive: all other assays above

CC1=C(/C=C/C(C)=C/C=C/C(C)=C/C(=O)O)C(C)(C)CCC1
inactive: [1] | [2] | [3] | [4] | [5] | [7] | [8] | [9] | [16] | [17] | [12] | [13] | [15] | [18]
active: [5] 35.7 µM | [7] 20.6 µM | [10] 27.9 µM | [11] 9.37 µM | [16] 100 µM | [17] 56 µM | [14] 32.8 µM | [15] 19.8 µM

CC[C@H](c1ccc(O)cc1)[C@@H](CC)c1ccc(O)cc1
active: [5] 6.58 µM [middle of 4 runs] | [7] 17.5 µM | [8] 32.5 µM | [9] 21.7 µM | [10] 34.2 µM | [11] 27.6 µM | [12] 36.4 µM | [14] 15.9 µM
inactive: [1] | [2] | [3] | [4] | [6] | [7] | [17] | [19]

COCC(C)O (centres undefined)
not listed: [13] | [15] | [17] | [18] | [19] | [20]
inactive: all other assays above

ClC1=C(Cl)C(Cl)(Cl)C(Cl)=C1Cl
active: [1] 14 µM and 9.06 µM | [2] 15.3 µM and 7.42 µM | [4] 8.6 µM and 5.05 µM | [5] 3.07 µM and 6.04 µM | [6] 13.4 µM and 6.26 µM | [7] 17.4 µM and 11.1 µM | [8] 5.07 µM | [9] 5.21 µM | [10] 5.82 µM | [11] 7.45 µM | [12] 6.79 µM | [14] 3.29 µM
inactive: [3] | [16] | [17] | [15] | [18]

CC(O)C(=O)O (centres undefined)
not listed: [8] | [9] | [10] | [11] | [12] | [14] | [19]
inactive: all other assays above

Nc1cccc2c(N)cccc12
active: [5] 46.6 µM
not listed: [6] | [19] | [20]
inactive: all other assays above
